Most compounds without a hit are left out; they make up all but 11% or so of the library.
Sm TGR inh – qHTS Assay for the Inhibitors of Schistosoma Mansoni Peroxiredoxins; Schistosoma mansoni thioredoxin glutathione reductase (TGR), Q962Y6; purified TGR, DTNB reduction, TNB absorbance 405 nm; Potency, µM (doses to about 114 µM), usual class: inhibitors; actives 3% (n = 360,000); AID 485364, 2010; note: nearly all actives have a fitted effect of over 60% in size
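First, TGR (20 nM dispensed) and NADPH were mixed with compound. Second, a 15 min room-temperature incubation followed. Third, further NADPH and then DTNB were added to start the reaction. Finally, TNB absorbance was monitored kinetically.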
Pf growth 96h – Primary qHTS for delayed death inhibitors of the malarial parasite plastid, 96 hour incubation; actives 6.9% (n = 320,000); P. falciparum luciferase reporter growth, 96 h; AID 504834, 2011; Potency, µM (highest dose often 28.7 µM), usual class: inhibitors
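P. falciparum expressing integrated firefly luciferase grown in erythrocytes (2% hematocrit, 0.05% parasitemia final) with compounds for 96 hours at 37 C, 5% CO2. Growth inhibition read as loss of luminescence after adding luciferase detection reagent.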
NS1 function inh – qHTS Assay for Inhibitors of Influenza NS1 Protein Function | Potency, µM (series often up to 46.1 µM) | actives 0.4% (n = 270,000) | AID 2326, 2010; calls by dose curve; note: actives are rising curves; nearly all actives have a fitted effect of over 50% in size
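Read-out: OD600 growth recovery of NS1-expressing budding yeast. Cells grown overnight at 30C in -URA glucose medium, washed, resuspended and diluted 1:100 in 2% galactose assay medium, pH 6.0. Same strain lacking NS1 served as positive control.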
AMA1 RON2 block – qHTS for Inhibitors of AMA1-RON; Towards Development of Antimalarial Drug Lead: Primary Screen; AlphaScreen AMA1-biotinylated RON2 peptide binding; actives 0.2% (n = 360,000); Plasmodium falciparum AMA1 (3D7) - RON2 peptide interaction; Potency, µM (highest dose often 58.2 µM), most hits filed as inhibitors; note: nearly all actives have a fitted effect of over 45% in size
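AMA1 (3D7) with his tag at 25 nM final met compounds first, then biotinylated RON2 peptide at 25 nM; detection used donor plus acceptor beads, 10 µg/mL apiece, read by AlphaScreen after 30 min at room temperature.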
Pf growth 48h – Primary qHTS for delayed death inhibitors of the malarial parasite plastid, 48 hour incubation | P. falciparum luciferase growth in erythrocytes, 48 h | Potency, µM (top dose mostly 28.7 µM), hits mostly inhibitors | actives 5.9% (n = 310,000)
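Here the parasites carry a stable luciferase gene and grow inside erythrocytes in Albumax-based RPMI medium with compound for one erythrocytic cycle. Activity is scored as loss of luminescent signal.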
Each line names hits and unclear results; the compound was inactive in the other large screens; ! = a repeat was not active. Unless noted, calls come from the whole dose curve; as a rule, active = well fitted curve in the direction sought with a large enough effect; inconclusive = small, poorly fitted or top-dose-only effect, or another doubt; inactive = no such curve, though single readings can be large; an effect the other way counts as inactive or inconclusive.

O=C1NCCN1c1ccccc1	none (no result: Sm TGR inh, Pf growth 96h, NS1 function inh, Pf growth 48h)
C=CC(=O)Oc1ccc(N2Cc3ccccc3C2=O)cc1	none (no result: Sm TGR inh, Pf growth 96h, NS1 function inh, Pf growth 48h)
N#CCC1c2ccccc2CCN1C(=O)Nc1ccc(C(F)(F)F)cc1 (stereo not given)	Pf growth 96h 5.9µM, Pf growth 48h 13µM
CCOc1ccc(CCNC(=O)Cn2nnc(-c3ccc(C(F)(F)F)cc3)n2)cc1OCC	none (no result: Pf growth 96h, NS1 function inh, AMA1 RON2 block, Pf growth 48h)
CCn1c(COc2ccccc2)nc2ccccc21	none
C=CCN1C(=O)/C(=c2\sc3nc(=O)c(Cc4ccc(OC)c(OC)c4)nn3c2=O)c2ccccc21	Sm TGR inh 0.631µM
O=c1oc(-c2ccccc2NS(=O)(=O)c2ccc3ccccc3c2)nc2ccccc12	Pf growth 96h 10µM
COc1ccc(CCNC(=O)Cn2nnc(-c3ccc(N(C)C)cc3)n2)cc1OC	Pf growth 96h 4.15µM
CCCC(C(=O)NC1CCCC1)N(C(=O)Cn1nnc(-c2ccc(C)o2)n1)c1ccccc1OC (stereo not given)	Pf growth 48h 10µM (no result: Pf growth 96h)
Cc1ccc(C2(C)NC(=O)N(CC(=O)NC(=O)NCCC(C)C)C2=O)cc1 (stereo not given)	Pf growth 48h inconclusive
O=C(Nc1nc(-c2ccc(Cl)s2)cs1)c1ccccc1	Pf growth 96h 9.3µM (no result: Pf growth 48h)
CCCCc1cc(=O)oc2c3c(cc(OCC(=O)NCCCO)c12)OC(C)(C)CC3	Pf growth 96h inconclusive, Pf growth 48h inconclusive
Cc1ccc(C(C(=O)NC2CCCC2)N(Cc2ccc3c(c2)OCO3)C(=O)Cc2cccs2)cc1 (stereo not given)	Pf growth 48h 13.1µM
CC(=O)N1CCc2cc(S(=O)(=O)NC(CC(C)C)C(=O)N3CCCC3)ccc21 (stereo not given)	Pf growth 96h 12µM
O=C1CC(c2ccco2)CC2=C1C(c1ccccc1)n1nc(C(F)(F)F)nc1N2 (stereo not given)	Sm TGR inh inconclusive, Pf growth 48h 9.3µM (no result: Pf growth 96h)
CCCCn1c(N)c(N(CCOC)C(=O)C2CCCN(C(=O)c3ccc(Cl)cc3)C2)c(=O)[nH]c1=O (stereo not given)	none (no result: NS1 function inh)
Cn1c(=O)c2c(ncn2CC(=O)N2CCN(C(=O)c3ccco3)CC2)n(C)c1=O	none
CC(=O)Nc1ccc(SCC(=O)OCC(=O)NC(=O)NCc2ccco2)cc1	Pf growth 96h 9.3µM
CCC(C)NC(=O)CN1C(=O)c2cccc3cccc1c23 (stereo not given)	Pf growth 96h inconclusive
CCOC(=O)c1c(C)[nH]c(C)c1S(=O)(=O)N1CCC(C(=O)Nc2ccc(OCC)cc2)CC1	none (no result: Pf growth 96h, NS1 function inh, AMA1 RON2 block, Pf growth 48h)
COc1ccc(-c2cc(C(F)(F)F)nc(S(C)(=O)=O)n2)cc1	Sm TGR inh 25.1µM, Pf growth 96h inconclusive (no result: Pf growth 48h)
O=C(O)Cc1nn(Cc2ccc(Br)cc2F)c(=O)c2ccccc12	none (no result: Sm TGR inh, NS1 function inh, AMA1 RON2 block)
CC(C)N1CSC(=S)N(Cc2ccccc2)C1	Sm TGR inh 28.2µM (no result: NS1 function inh)
Oc1ccccc1Nc1nc(-c2ccccc2)c2cc(Cl)ccc2n1	none (no result: Pf growth 96h, NS1 function inh, AMA1 RON2 block, Pf growth 48h)
CCN(CC)S(=O)(=O)c1cc(-c2nnc(-c3ccc(Br)cc3)o2)ccc1Cl	Pf growth 96h 3.29µM
O=C(O)/C(=C\c1ccc(-c2ccc(F)cc2)o1)c1ccccc1	Sm TGR inh 18µM (no result: NS1 function inh)
COc1ccc(OCC(O)CNS(=O)(=O)c2ccc(C)cc2)cc1 (stereo not given)	none
CC(=O)O/N=C/c1c(N2CCOCC2)n(C)c2ccccc12	Pf growth 96h 3.7µM, Pf growth 48h 3.7µM
CCN=C(N/N=C/c1ccc([N+](=O)[O-])cc1)SC	Sm TGR inh 45µM
CCc1ccccc1Nc1nc(-c2cccnc2)cs1	Pf growth 96h 9.3µM, Pf growth 48h 12µM
Cc1nnc(SCC(=O)c2c(N)n(C3CC3)c(=O)[nH]c2=O)n1C	none (no result: Sm TGR inh, Pf growth 96h, NS1 function inh, Pf growth 48h)
COc1ccc(S(=O)(=O)Nc2ccc(S(=O)(=O)Nc3nccs3)cc2)cc1	Pf growth 48h 5.2µM
O=C(NCc1cccs1)c1ccc(CSc2nc3ccncc3n2Cc2ccccc2F)cc1	none (no result: Pf growth 96h, NS1 function inh, AMA1 RON2 block, Pf growth 48h)
COc1ccc(-c2csc(NC(=O)c3c(OC)cccc3OC)n2)cc1	Pf growth 96h inconclusive, Pf growth 48h 5.9µM
CSc1ccc(CN2CCCN(C)CC2)cc1	AMA1 RON2 block inconclusive
COc1ccc(CN(CCC(c2ccccc2)C2CCOC(C)(C)C2)C(C)=O)cc1 (stereo not given)	Pf growth 48h 13.1µM
CS(=O)(=O)CCC(C(=O)OCc1ccc(Br)cc1)N1C(=O)c2ccccc2C1=O (stereo not given)	none
CNS(=O)(=O)c1cn(CC(=O)NCc2ccccc2OC)cc1S(=O)(=O)NC	none
CCc1nc(NCCO)c(C#N)c2c1CSC(C)(C)C2	Sm TGR inh inconclusive, Pf growth 48h inconclusive
CC1CCN(C(=O)c2c(NC(=O)c3ccccc3Cl)sc3c2CCC(C(C)(C)C)C3)CC1 (stereo not given)	none (no result: Pf growth 96h, NS1 function inh, AMA1 RON2 block, Pf growth 48h)
Cc1ccc(NC(=O)C2CCN(S(=O)(=O)c3ccc4c(c3)NC(=O)C(C)S4)CC2)c(C)c1 (stereo not given)	Pf growth 96h inconclusive, Pf growth 48h inconclusive
C=CCN=C1N[C@@H](c2ccccc2)C(C(=O)OC)=C(C)N1CCOC	Pf growth 96h 10µM!
Cc1cc(C)c(/C=C/c2onc(C)c2S(=O)(=O)N2CCC(C(=O)N3CCN(c4ccccc4)CC3)CC2)c(C)c1	none (no result: Pf growth 96h, NS1 function inh, AMA1 RON2 block, Pf growth 48h)
COc1cc(NC(=O)c2ccnc(N)c2)cc(C(=O)Nc2cccc(C(F)(F)F)c2)c1	Pf growth 96h 1.85µM, Pf growth 48h 2.08µM
Cc1ccc(C2SCC(=O)N2Cc2ccccc2)cc1 (stereo not given)	Pf growth 96h 13µM
O=C(NCCNc1ccc2ccccc2c1)c1cccn2c(=O)c3sccc3nc12	Pf growth 96h 1.9µM, Pf growth 48h inconclusive (no result: NS1 function inh, AMA1 RON2 block)
CCOc1ccc(CN2CCNC(=O)C2CC(=O)N(C)Cc2nonc2C)cc1 (stereo not given)	none
Cn1c(O)c(/C=C2\C=c3ccccc3=NC2=O)c(=O)n(C)c1=O	Sm TGR inh 35µM
CCCCN(C(=O)Cn1nnc2ccccc21)C(C(=O)NCc1ccco1)c1ccncc1 (stereo not given)	Sm TGR inh 56µM
O=C(Nc1cccc2ccccc12)NC1CCCCC1	Pf growth 96h 0.83µM
c1ccc(-c2oc3ncnc(NCCCn4ccnc4)c3c2-c2ccccc2)cc1	Pf growth 48h 13µM
Cc1ccccc1NC(=O)C(C)SCc1ccccc1 (stereo not given)	none
O=C(c1cc2cc(Cl)cc(Cl)c2oc1=O)N1CCOCC1	Pf growth 96h 8.28µM
CNC(=S)NNC(=O)c1sccc1C	Pf growth 96h inconclusive
